The results in this text go back to PubChem BioAssay AID2314 (National Center for Advancing Translational Sciences (NCATS), 2010).

In all, about 300,000 compounds went through this assay and about 37,000 (12%) were called active. Many of the other results were omitted from the sample, so actives are more common in it than they were. Unmarked numbers belong to inactive results. Rule as the data show it: active = max response mostly above about 13% (no sharp cut-off); inactive = mostly below about 14%.

The assay can be described thus: Cycloheximide Counterscreen for Small Molecule Inhibitors of Shiga Toxin. Also: read at 38.3 µM for the half of the compounds with a filed dose; 0% is about no effect. The settings on record: cell reporter, cycloheximide protein synthesis inhibition counterscreen; stronger effect = higher value. (Counterscreens check selectivity or assay interference.)
Regarding `CC(=O)Nc1ccc(C(=O)OCC(=O)Nc2ccc([N+](=O)[O-])cc2C(F)(F)F)cc1`, the max response is -3.83%.

For the compound `CCn1c(CNC(=O)c2cc(OC)c(OC)c(OC)c2)cc2cc(C)ccc21`, the max response is -0.507%.

With `CCCc1nc(NCc2ccc3c(c2)OCO3)c2nnn(Cc3ccccc3Cl)c2n1`, the max response was -2.15%.

Consider `CC(C)=CCN1CCN(CCCc2ccccc2)CC1CCO` (stereo not given), for which the max response was -0.846%.

For `Nc1nc(NC(=O)/C=C/c2ccccc2)nn1-c1ccccc1`, the max response is -0.981%.

With `O=C(Cc1nc2ccccc2[nH]c1=O)c1ccc(Cl)cc1`, the max response is 49.5% (active).

Take `O=C(COc1ccc(S(=O)(=O)N2CCOCC2)cc1Cl)N1CCOCC1`: the max response was -5.7%.

As to `S=C(Nc1cccnc1)Nc1ccccn1`, the max response is -1.56%.

On to `CCOC(=O)c1c(N=CN(C)C)c(C#N)c2n1CCCC2`, for which the max response is -4.22%.

With `O=C(CCSc1ccccc1)NCCSc1ccccn1`, the max response was -3.74%.

As for `Cc1ccc(CC2C(=O)N(c3ccc(F)cc3)C(=O)C2C)cc1` (stereo not given), the max response is 7.99%.

`CC(=O)Nc1ccc(S(=O)(=O)Nc2cc(C)cn(Cc3ccc(C)cc3)c2=O)cc1`: the max response is 10.7%.

Regarding `S=c1[nH]nc(-c2cccs2)n1/N=C/c1cccs1`, the max response is 8.89%.

On to `Cc1ccc2nc(-c3ccc(SCC(=O)Nc4cc(C)on4)nc3)[nH]c2c1`, for which the max response was 40.1% (active).

Turning to `Cc1cc2c(c(=O)n1Cc1ccccc1)C1O[C@](CCCCN3C(=O)c4ccccc4C3=O)(Cc3ccccc31)O2`, the max response was -2.41%.

On to `C/C(=N\NC(=O)c1cccnc1)c1ccc(-n2ccnc2)cc1`, for which the max response is -1.63%.

Turning to `O=C(Nc1ccc(F)cc1)C1CCN(C(=O)c2ccc([N+](=O)[O-])cc2)CC1`, the max response was 3.26%.

In the case of `Cc1cc(C(=O)CSc2nc(N)cc(=O)[nH]2)c(C)n1Cc1ccco1`, the max response is -1.02%.

For `CCOc1ccc(C2C3=C(CCCC3=O)N(CC(=O)O)C3=C2C(=O)CCC3)cc1`, the max response is -3.14%.

With `O=C(Cc1cccc2ccccc12)NNC(=O)Nc1ccc(Cl)cc1`, the max response was 28.4% (active).

As for `N#Cc1ccc(N2Cc3ccccc3/C2=N/C(=O)Nc2ccc(Cl)cc2)cc1`, the max response was 15%.

`Cc1ccc2c(CC(=O)NCc3cccs3)coc2c1`: the max response is 29.3% (active).

As to `CC(CN1CCOCC1)OC(=O)c1ccc(Cl)cc1Cl` (stereo not given), the max response is 20.3%.

Regarding `Cc1cccc(N(C)C(=O)CN2C(=O)COc3ccc(S(=O)(=O)N4CCCCCC4)cc32)c1`, the max response was -2.56%.

Take `O=C1C2C3C=CC(C4CC34)C2C(=O)N1c1nccs1` (stereo not given): the max response is -4.99%.

`Cc1ccc(NC(=O)C(=O)NCc2ccc(/C=N/NC(=O)c3c(C)nc4cc(C)ccn34)o2)cc1`: the max response is 6.74%.

Consider `CC(=O)Nc1ccc(/C=N/NC(=O)c2cccs2)cc1`, for which the max response is 58.5% (active).

Regarding `O=[N+]([O-])c1ccc2nc(-c3ccccn3)[nH]c2c1`, the max response was 51% (active).

Turning to `Cc1cc(C)nc(NC(=O)/C=C/c2ccc(Cl)cc2)n1`, the max response was 17.8% (active).

Turning to `COC(=O)c1ccc(N2CCOCC2)c(NC(=O)c2ccc(Br)o2)c1`, the max response is -2.23%.

As for `C=CCOC(=O)C1=C[C@@H](c2ccccc2)C[C@@H](OCc2ccc(CO)cc2)O1`, the max response is 8.03%.

Turning to `CC(c1ccccn1)N(C)C(=O)c1ccc2nc(Cc3cccc(Cl)c3)oc2c1` (stereo not given), the max response was 52.7% (active).

Turning to `COc1ccc(CCNC(=O)CS(=O)(=O)Cc2nc(-c3ccc(C)cc3)oc2C)cc1OC`, the max response is -4.16%.

As to `CC1=CC(=C(C#N)c2nc3ccccc3s2)C=C(C)N1c1ccc(F)cc1F`, the max response is 11.6% (active).

As for `O=C(c1cccs1)N(Cc1cc2ccccc2[nH]c1=O)CC1CCCO1` (stereo not given), the max response is -1.8%.

For `Cc1cc2cc3c(cc2nc1SCC(=O)Nc1c(C)cccc1C)CCC3`, the max response was 0.976%.

As to `Nc1nc(SCC(=O)Nc2cc(C(F)(F)F)ccc2Cl)[nH]c(=O)c1NC(=O)c1ccco1`, the max response was -2.16%.

In the case of `Cc1ccc(NC(=O)c2oc(=O)c3ccccc3c2-c2ccccc2)c(C)c1`, the max response was -5.99%.

As to `Cc1ccc(CNC(=O)CCC(=O)N2CC(C)Sc3ccccc32)cc1` (stereo not given), the max response is -1.08%.

Turning to `O=C(CNCCC1=CCCCC1)Nc1ccccc1N1CCCCCC1`, the max response is -4.26%.

Regarding `CC(NC(=O)CCCC1CCCCC1)c1ccc(S(N)(=O)=O)cc1` (stereo not given), the max response is -1.75%.

Consider `Cc1nc2ccccc2c2oc(C(=O)NCC3CCCO3)cc12` (stereo not given), for which the max response was -1.07%.

For `CC(NCc1cccs1)C(=O)Nc1cc(Cl)cc(Cl)c1` (stereo not given), the max response is -2.66%.

`CCC(C)NCC(=O)Nc1ccc([N+](=O)[O-])cc1C(=O)Nc1ccccc1F` (stereo not given): the max response is 9.91%.

Consider `O=C1C(=O)N(CCCN2CCOCC2)C(c2ccc([N+](=O)[O-])cc2)/C1=C(\O)c1ccc2c(c1)OCCO2` (stereo not given), for which the max response was 13.6%.

As for `CCC(=O)N(Cc1cc2ccccc2[nH]c1=O)c1ccc(OC)cc1`, the max response is -1.99%.

Take `Oc1ccc(-c2cccc(-c3ccc(O)cc3)c2)cc1`: the max response was 29.3% (active).

As for `COc1ccccc1N1CCN(c2ccc([N+](=O)[O-])nc2)CC1`, the max response is 12.7%.

Consider `CC(C)CNC(=S)NC(=O)c1ccc(Cl)cc1`, for which the max response was 34.2% (active).

For `Cc1ccc(C(=O)N2CCCC2)c(F)c1F`, the max response is -2.63%.

Turning to `O=C(NCc1ccccc1)C(c1ccccc1)N(C(=O)c1csnn1)c1ccc(F)cc1` (stereo not given), the max response is -4.47%.

On to `CN(C)CCNc1ccc(-c2n[nH]c(=O)c3ccccc23)cc1[N+](=O)[O-]`, for which the max response is -2.5%.

As for `Fc1ccccc1/C=C1\CCCC2=C1Nc1ncnn1C2c1ccccc1F` (stereo not given), the max response was -5.33%.

For `COC(=O)CNC(=O)c1ccccc1F`, the max response is -2.02%.

Take `COc1ccc(CN2CCCC(C(=O)c3ccc(Cl)cc3)C2)cc1Cn1cncn1` (stereo not given): the max response is -7%.

As to `COC(=O)c1sccc1NC(=S)Nc1ccc(C)cc1`, the max response is 25.3%.

For `COc1ccc(/C(C)=N/Nc2cc(C(F)(F)F)ccc2Cl)c(OC)c1`, the max response was -5.52%.

Turning to `CC1CC(C)CN(C(=O)CSc2ccsc2[N+](=O)[O-])C1` (stereo not given), the max response is 25.5%.

Take `CCOC(=O)COc1nc(C)cc(C(F)(F)F)c1C#N`: the max response is -3.74%.

Take `O=C(CCl)N(Cc1cccc([N+](=O)[O-])c1)c1cccc(Cl)c1`: the max response is -0.93%.
